About 1,000 (0.32%) of roughly 310,000 compounds were called active. Only a sample is shown. Entries with a potency or affinity are not part of this list. Values without a mark were called inactive. No rule for the calls is given here.

The assay can be described thus: Inhibition of PhoP regulon, Salmonella typhi GFP reporter cells, confirmation, 4 h (AID 1850).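 Also: 0% = induced wells with vehicle and 100% = uninduced wells.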 Conditions: Salmonella Typhi PhoP-promoter GFP reporter, fluorescence, at 50 µM, hits give high values.
For the compound `Cc1cc(C)c(C(=O)/C=C/c2cccc3ccccc23)c(=O)[nH]1`, the inhibition (in general, the drop in the measured response relative to a control, in per cent) is -11.9%. To `CCn1c(=O)cc(SCC(=O)N2CCOCC2)c2ccccc21` belongs 0.81%; to `Cc1cccc(OCCc2c(C)[nH]c(=S)[nH]c2=O)c1`, -1.55%; to `NC(=O)CSc1nnc(Cn2c(=O)sc3ccccc32)n1CCc1ccccc1`, 1.95%.

As for `COc1cccc(NC(=O)CCCCCN2C(=O)[C@@H]3Cc4ccccc4CN3C2=O)c1`, the inhibition is 6.78%. Next, `CCN1C(=O)CSC1=Nc1ccc(OC)cc1`: -7.25%; `COc1cc(OC)c(OC)cc1CNCCNC(=O)c1nonc1N`: 6.25%; `CN1CCN(C2Cc3ccc(F)cc3Sc3cc(F)c(Cl)cc32)CC1` (configuration not stated): 8.23%.

With `CCOC(=O)c1cccnc1NC(=O)c1ccccc1`, the inhibition was -7.33%. To `COc1ccccc1C(=O)NC(C(=O)NCCc1nc2ccccc2[nH]1)=C(C)C` belongs -1.36%.

In the case of `COc1ccc(CNc2ncnc3c2[nH]c2cc(OC)c(OC)cc23)cc1`, the inhibition was 3.65%. To `COCCNc1ncnc2c1[nH]c1ccccc12` belongs 8.5%; to `OCCCNc1ncnc2c1[nH]c1ccccc12`, 2.26%; to `O=c1c2[nH]c3ccccc3c2ncn1CCC1=CCCCC1`, -7.17%.

Consider `CCOCCCNc1ncnc2c1[nH]c1ccccc12`, for which the inhibition was 0.37%. Next, `CCN(CC)CCCNc1ncnc2ccccc12`: 0.53%; `OCCCCCNc1ncnc2ccccc12`: 2.05%; `CC(C)OCCCNc1ncnc2c1[nH]c1ccccc12`: 11.2%. As to `COc1cc([N+](=O)[O-])cc(/C=N/NC(=O)c2cc(-c3ccccc3)nc3ccccc23)c1O`, the inhibition is -2.11%. To `O=C(CCC(=O)c1ccc(F)cc1)NC1CCCN(Cc2ccccc2F)C1` (configuration not stated) belongs -3.89%; to `O=C(c1cc(Br)ccc1Cl)N1CCCC1`, 6%. To `Cc1ccc(NS(=O)(=O)c2ccc(C(=O)NCC(c3ccco3)N(C)C)cc2)cc1` (configuration not stated) belongs -2.21%. To `CCOC(=O)C1=C(O)c2ccccc2C(=O)/C1=C\c1ccc(CC)cc1` belongs -9.78%.

In the case of `CCCc1ccc(/C=C2\C(=O)c3ccccc3C(O)=C2C(=O)OCC)cc1`, the inhibition is -2.52%. Next, `Nc1ccc(C(=O)Oc2ccc([N+](=O)[O-])cc2)c(O)c1`: -25%. As for `N#CCC(=O)Nc1ccc(C(=O)OCC(=O)Nc2ccccc2Sc2ccccc2)cc1`, the inhibition is -5.37%. Regarding `Cc1ccccc1OCC(O)CN1CCN(c2ccc(Cl)cc2)CC1` (configuration not stated), the inhibition was 6.16%. Next, `CNNC(=S)Nc1cccc(C(F)(F)F)c1`: 6.82%; `Nc1ccc2c(c1)N1CCN=C1S2`: -12.9%; `O=C(CC1SC2=NCCN2C1=O)Nc1ccc(Cl)cc1` (configuration not stated): -0.31%.

Consider `FC(F)C(F)(F)c1cc(-c2ccccc2)n[nH]1`, for which the inhibition was 5.29%. For the compound `Cc1ccc(O)c(-c2cc(C(F)(F)C(F)F)[nH]n2)c1`, the inhibition is -3.16%.

As for `O=c1nc(-c2ccccc2)n(-c2ccc(Cl)cc2)[nH]1`, the inhibition was -11%. To `Cc1ccc(OCCC(=O)Nc2ccc(S(=O)(=O)Nc3cc(C)nc(C)n3)cc2)cc1` belongs -3.66%; to `Cc1cc(C(=O)N/N=C/c2ccc([N+](=O)[O-])s2)n[nH]1`, 21.5%.

Take `Cc1ccc(C(=O)N/N=C\c2cccs2)cn1`: the inhibition is -3.85%. To `Cc1ccc(C(=O)N/N=C/c2ccc([N+](=O)[O-])s2)cc1` belongs -14.9%. Turning to `Cn1c(SCC(=O)N/N=C/c2ccc([N+](=O)[O-])s2)nnc1-c1ccccc1`, the inhibition was 17.5%. On to `O=C(N/N=C/c1ccc([N+](=O)[O-])s1)c1ccncc1`, for which the inhibition is -1.03%. Next, `Cn1c(SCC(=O)N/N=C/c2cc([N+](=O)[O-])ccc2O)nnc1-c1ccccc1`: 2.1%. To `COC(=O)N/N=C/c1ccc([N+](=O)[O-])s1` belongs -3.8%; to `O=C(N/N=C\c1ccc([N+](=O)[O-])s1)c1cncc(Br)c1`, -10.5%; to `O=C(Nc1ccc2c(c1)CCC2)c1ccc(Cl)nc1`, 8.38%.

Take `COC/C=C/C1=CC2=CC(=O)C(C)(OC(=O)c3cnc4ccccc4n3)C(=O)C2=CN1c1cccc(C#N)c1` (configuration not stated): the inhibition is 0.42%. To `O=C(CSc1nccc(=O)[nH]1)N1CCOCC1` belongs -10%.

Regarding `CN(CCCCN1CCOCC1)Cc1nc(-c2ccc3c(c2)OCO3)no1`, the inhibition is -10.5%.

Consider `CCn1cc(C(=O)c2cccs2)c2ccccc21`, for which the inhibition was -0.847%.

With `O=C(CSc1nnc(SCc2ccccc2)s1)N/N=C/C=C/c1ccccc1[N+](=O)[O-]`, the inhibition is 8.59%.

Take `CCn1cc(C(=O)N2CCN(c3ccccc3F)CC2)c(=O)c2ccc(C)nc21`: the inhibition was -6.12%. Next, `c1ccc(-c2cc(-c3ccncc3)nc3ccc4ccccc4c23)cc1`: -9.12%. Next, `N#C/C(=C\c1ccc([N+](=O)[O-])o1)c1nc2ccccc2[nH]1`: 7.25%; `Cc1ccc2nc(/C(C#N)=C/c3ccc(-c4cccc([N+](=O)[O-])c4)o3)[nH]c2c1`: -10.4%. Next, `COC(=O)c1[nH]c2cc(OC)ccc2c1NC(=O)c1ccc2c(c1)OCO2`: -8.72%; `O=C(Nc1cccnc1)c1ccc(Br)s1`: 12.6%; `CCc1cc(C(=O)Nc2ccc(OC)nc2)sc1C`: 4.89%. For `CCc1sc(C(=O)Nc2cccnc2)cc1Br`, the inhibition is -8.13%.

Turning to `COc1ccc(NC(=O)c2cccs2)cn1`, the inhibition is 2.51%.

Regarding `O=S(=O)(c1ccc(-c2csc(-c3cccnc3)n2)cc1)N1CCCC1`, the inhibition is 0%.

As for `Cc1cc(C)n(CC(O)Cn2cnc3c2c(=O)n(C)c(=O)n3C)n1` (configuration not stated), the inhibition was -7.83%. Next, `CCN(CC(=O)NCc1ccc(Cl)cc1)C(=O)CSc1cccc(C(F)(F)F)c1`: 5.75%. Turning to `COc1ccc(C2=NN(CN3C(=O)C(=O)c4ccccc43)C(c3ccc(OC)cc3)C2)cc1` (configuration not stated), the inhibition was -8.46%. To `Cc1nc2c(C#N)cnn2c2c1CCN(Cc1ccccc1)N2C` belongs 0.51%.
